From PubChem BioAssay (Tox21)
“And” between values parts separate entries of the source, which are not always exact repeats. Equal entries are not always repeated. Results filed as inconclusive are left out. Entries that show only a call come without a potency. Where a structure was tested more than once in an assay, its records may differ in their call. The source made the active and inactive calls. Unless noted, calls follow the shape of the dose curve; as a rule, active = well fitted curve in the direction sought with a large enough effect in the repeat runs; inconclusive = weak or mixed curves; inactive = no such curve, though single readings can be large; an effect the other way counts as inactive or inconclusive.

Experiments:
[1] = qHTS assay to identify small molecule agonists of the androgen receptor (AR) signaling pathway in the presence of an antagonist - cell viability counter screen (AID 1259379); also: nearly all actives have a fitted effect of over 25% in size; also: potency is read from the fitted curve at half-maximal effect
Summary of the method: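 Cytotoxicity is assessed by CellTiter-Fluor in MDA-kb2 cells carrying an MMTV-driven luciferase reporter. Cells receive 3.0uM nilutamide plus compounds at 15 concentrations and incubate 16 hr at 37C without CO2 before fluorescence reading.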

[2] = qHTS assay to identify small molecule agonists of the estrogen receptor beta (ER-beta) signaling pathway - cell viability counter screen (AID 1259380); also: nearly all actives have a fitted effect of over 30% in size; also: potency is read from the fitted curve at half-maximal effect
Summary of the method: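 Cytotoxicity is measured in parallel with the reporter screen: after 16 hr compound exposure at 37C and a 2 hr LiveBLAzer step, CellTiter-Glo is added to the same ER-beta-UAS-bla HEK293T wells and luminescence read after 30 min.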

[3] = biological target: Androgen receptor (Homo sapiens) (UniProt P10275); test: qHTS assay to identify small molecule agonists of the androgen receptor (AR) signaling pathway in the presence of an antagonist (AID 1259381; calls by dose curve; also: nearly all actives have a fitted effect of over 15% in size)
Summary of the method: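 Agonist-mode confirmation screen: human MDA-kb2 cells stably expressing luciferase under an MMTV promoter bearing AR and GR response elements, co-treated with 3.0uM nilutamide (final). Luminescence measured after 16hr compound incubation.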

[4] = qHTS assay to identify small molecule antagonists of the estrogen receptor beta (ER-beta) signaling pathway - cell viability counter screen (AID 1259382); also: nearly all actives have a fitted effect of over 55% in size; also: potency is read from the fitted curve at half-maximal effect
Summary of the method: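 Cytotoxicity counter screen multiplexed with the beta-lactamase antagonist assay: GripTite HEK293T ER-beta-bla cells were treated 16 hr with test chemicals in the presence of 1nM 17-beta-estradiol, and viability was measured by CellTiter-Glo.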

[5] = biological target: Estrogen receptor (Homo sapiens) (UniProt P03372); test: qHTS assay to identify small molecule agonists of the estrogen receptor alpha (ER-alpha) signaling pathway in the presence of an antagonist (AID 1259383; calls by dose curve; also: nearly all actives have a fitted effect of over 15% in size; also: potency is read from the fitted curve at half-maximal effect; as to activation: top concentration of the series differs between compounds)
Summary of the method: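 Agonist-mode confirmation in the presence of the ER antagonist ICI-182,780 at 10.0nM final. Breast-derived VM7Luc4E2 reporter cells were exposed to compounds for 22hr, and ERE-driven luciferase was quantified by luminescence.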

[6] = qHTS assay to identify small molecule agonists or antagonists of the thyroid stimulating hormone receptor (TSHR) signaling pathway - wild type cell line counter screen (AID 1259384; calls by dose curve)
Summary of the method: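 Counter screen in untransfected Hek293: compounds (15-point titration, triplicate) plus phosphodiesterase inhibitor Ro20-1724 added after 18 h plating; 30 min RT. Intracellular cAMP via competitive d2/cryptate immunoassay, 1 h incubation.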

[7] = biological target: Thyrotropin receptor (Homo sapiens) (UniProt P16473); test: qHTS assay to identify small molecule antagonists of the thyroid stimulating hormone receptor (TSHR) signaling pathway (AID 1259385; calls by dose curve; also: nearly all actives have a fitted effect of over 20% in size; also: potency is read from the fitted curve at half-maximal effect)
Summary of the method: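 Antagonist mode: compound-treated TSHR-expressing HEK293 cells were stimulated with 1.5 ng/mL TSH (final) in presence of Ro20-1724 for 30 min at RT. HTRF cAMP detection after 1 h; each compound tested at 15 concentrations, triplicate.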

[8] = qHTS assay to identify small molecule agonists of the estrogen receptor alpha (ER-alpha) signaling pathway in the presence of an antagonist - cell viability counter screen (AID 1259386);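 also: cells exposed to compounds for 22 h at 37 °C before the viability read; nearly all actives have a fitted effect of over 30% in size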; also: potency is read from the fitted curve at half-maximal effect
Summary of the method: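 Cytotoxicity was measured in parallel with the ERE-luciferase agonist screen, in the same wells. The cells were VM7Luc4E2, which endogenously express ER-alpha, and treatment was with compounds plus 10.0nM ICI-182,780 for 22hr.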

[9] = qHTS assay to identify small molecule agonists of the progesterone receptor (PR) signaling pathway - cell viability counter screen (AID 1346799; calls by dose curve; also: nearly all actives have a fitted effect of over 45% in size; also: potency is read from the fitted curve at half-maximal effect)
Summary of the method: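 Cells (PR-UAS-bla HEK293T) are plated at 3,000/well in 2% charcoal-stripped FBS medium, rested 6 hr, dosed and incubated 16 hr at 37C. CellTiter-Glo is then added and luminescence measured after 30 min at room temperature.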

[10] = qHTS assay to identify small molecule antagonists of the TGF-beta/Smad signaling pathway - cell viability counter screen (AID 1346824); also: nearly all actives have a fitted effect of over 50% in size; also: potency is read from the fitted curve at half-maximal effect
Summary of the method: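 Cytotoxicity counter-screen run in the same wells as the beta-lactamase Smad reporter read: CellTiter-Glo luminescence after 30 min at room temperature. HEK 293T SBE-bla cells had 5 hr compound exposure at 37 C with TGF-beta1 (0.25 ng/mL stock).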

[11] = biological target: Thyrotropin-releasing hormone receptor (Homo sapiens) (UniProt P34981); test: qHTS assay to identify small molecule antagonists of the thyrotropin-releasing hormone receptor (TRHR) signaling pathway (AID 1346877; active = well fitted inhibition curve with a large enough effect in the repeat runs, not every such curve was filed as active; also: series mostly up to about 51 µM)
Summary of the method: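 Antagonism is measured as suppression of the calcium response to 1 nM TRH in TRHR-HEK293 cells that have been dye-loaded for 2 h at 37 °C after overnight plating. Each compound is tested at 15 concentrations in triplicate.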

[12] = biological target: Thyrotropin-releasing hormone receptor (Homo sapiens) (UniProt P34981); test: qHTS assay to identify small molecule agonists of the thyrotropin-releasing hormone receptor (TRHR) signaling pathway (AID 1346891; calls by dose curve;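 also: HEK293 cells expressing TRHR with calcium dye readout; series mostly up to about 58 µM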)
Summary of the method: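 Cells: TRHR-Hek293, seeded and incubated 18 h. Dye loading: 2 h at 37 °C. Compound added from DMSO stock by pin tool. Read-out: kinetic calcium fluorescence over 3 min.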

[13] = Human pregnane X receptor (PXR) small molecule agonists, qHTS cell viability counter screen (AID 1346977); also: nearly all actives have a fitted effect of over 50% in size; also: potency is read from the fitted curve at half-maximal effect
Summary of the method: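 Cytotoxicity counter screen run in the same wells as the PXR luciferase assay, using PXR-Luc HepG2 cells in charcoal-stripped serum medium. Viability: CellTiter-Fluor fluorescence after 24hr compound treatment.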

[14] = biological target: Progesterone receptor (Homo sapiens) (UniProt P06401); test: qHTS assay to identify small molecule agonists of the progesterone receptor (PR) signaling pathway (AID 1346784; calls by dose curve; also: nearly all actives have a fitted effect of over 30% in size)
Summary of the method: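 Cells (PR-UAS-bla HEK 293T, GripTite) were plated in assay medium containing 2% charcoal-stripped FBS and incubated 6 hr. Test compounds in DMSO were added for 16 hr at 37C. FRET substrate was then loaded for 2 hr at room temperature before fluorescence reading.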

[15] = qHTS assay to identify small molecule antagonists of the progesterone receptor (PR) signaling pathway - cell viability counter screen (AID 1346798); also: series mostly up to about 92 µM; nearly all actives have a fitted effect of over 50% in size
Summary of the method: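 Counter screen for cytotoxicity: viability of PR-UAS-bla HEK293T cells was measured with CellTiter-Glo luminescence following 16 hr compound exposure in the presence of R5020.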

[16] = qHTS assay to identify small molecule agonists of the TGF-beta/Smad signaling pathway - cell viability counter screen (AID 1346829); also: top concentration of the series differs between compounds; nearly all actives have a fitted effect of over 45% in size
Summary of the method: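 Cytotoxicity counter screen: CellTiter-Glo luminescence (30 min, room temperature) measured in the SBE-bla HEK 293T reporter wells after 5 hr compound treatment at 37 C and the 2 hr substrate step.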

[17] = qHTS assay to identify small molecule agonists of the TGF-beta/Smad signaling pathway (AID 1346859; active = well fitted activation curve with a large enough effect in the signal ratio in the repeat runs, not every such curve was filed as active; the % refers to the signal ratio; also: series mostly up to about 77 µM)
Summary of the method: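 Reporter line: HEK 293T with stably integrated SBE-controlled beta-lactamase. Compound exposure lasts 5 hr at 37 C and 5% CO2; substrate loading follows for 2 hr at room temperature, with emission read at 460 and 530 nm.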

[18] = biological target: Progesterone receptor (Homo sapiens) (UniProt P06401); test: qHTS assay to identify small molecule antagonists of the progesterone receptor (PR) signaling pathway (AID 1346795; active = well fitted inhibition curve with a large enough effect in the signal ratio in the repeat runs, not every such curve was filed as active; the % refers to the signal ratio; also: potency is read from the fitted curve at half-maximal effect)
Summary of the method: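 Antagonist mode: compounds tested against 1 nM (final) promegestone stimulation in HEK293T cells expressing PR-UAS-bla reporter, 16 hr at 37C, 5% CO2; beta-lactamase activity detected via B/G FRET substrate after 2 hr at room temperature.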

Thyrotropin-releasing hormone receptor (Homo sapiens), sequence (P34981 whole entry, looked up): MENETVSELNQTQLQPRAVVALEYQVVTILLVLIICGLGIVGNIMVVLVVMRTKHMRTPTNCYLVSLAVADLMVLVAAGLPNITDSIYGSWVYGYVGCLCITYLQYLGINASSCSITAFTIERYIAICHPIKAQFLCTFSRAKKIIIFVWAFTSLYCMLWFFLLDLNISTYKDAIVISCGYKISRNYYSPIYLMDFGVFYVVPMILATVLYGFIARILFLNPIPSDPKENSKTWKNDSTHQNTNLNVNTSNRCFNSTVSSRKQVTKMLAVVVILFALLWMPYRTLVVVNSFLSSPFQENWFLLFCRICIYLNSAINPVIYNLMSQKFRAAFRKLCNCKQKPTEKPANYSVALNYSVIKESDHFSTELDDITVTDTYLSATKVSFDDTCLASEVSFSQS
Estrogen receptor (Homo sapiens), sequence (P03372 whole entry, looked up): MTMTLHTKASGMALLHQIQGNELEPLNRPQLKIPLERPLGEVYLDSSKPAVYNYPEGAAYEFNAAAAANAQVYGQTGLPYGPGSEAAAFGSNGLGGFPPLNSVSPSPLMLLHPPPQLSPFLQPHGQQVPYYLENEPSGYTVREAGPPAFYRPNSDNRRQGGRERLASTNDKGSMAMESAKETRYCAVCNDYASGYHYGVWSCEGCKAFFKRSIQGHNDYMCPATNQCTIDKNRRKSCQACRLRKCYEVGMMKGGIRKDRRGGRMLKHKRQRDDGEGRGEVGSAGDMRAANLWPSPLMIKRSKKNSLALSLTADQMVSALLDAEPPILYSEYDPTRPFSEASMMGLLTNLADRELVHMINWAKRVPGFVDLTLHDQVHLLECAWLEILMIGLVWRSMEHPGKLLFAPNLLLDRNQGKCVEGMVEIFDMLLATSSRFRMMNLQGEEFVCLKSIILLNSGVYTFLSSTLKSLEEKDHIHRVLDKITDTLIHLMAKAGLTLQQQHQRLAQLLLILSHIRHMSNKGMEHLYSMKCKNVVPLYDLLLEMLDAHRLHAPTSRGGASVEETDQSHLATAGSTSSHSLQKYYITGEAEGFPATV
Thyrotropin receptor (Homo sapiens), sequence (P16473 whole entry, looked up): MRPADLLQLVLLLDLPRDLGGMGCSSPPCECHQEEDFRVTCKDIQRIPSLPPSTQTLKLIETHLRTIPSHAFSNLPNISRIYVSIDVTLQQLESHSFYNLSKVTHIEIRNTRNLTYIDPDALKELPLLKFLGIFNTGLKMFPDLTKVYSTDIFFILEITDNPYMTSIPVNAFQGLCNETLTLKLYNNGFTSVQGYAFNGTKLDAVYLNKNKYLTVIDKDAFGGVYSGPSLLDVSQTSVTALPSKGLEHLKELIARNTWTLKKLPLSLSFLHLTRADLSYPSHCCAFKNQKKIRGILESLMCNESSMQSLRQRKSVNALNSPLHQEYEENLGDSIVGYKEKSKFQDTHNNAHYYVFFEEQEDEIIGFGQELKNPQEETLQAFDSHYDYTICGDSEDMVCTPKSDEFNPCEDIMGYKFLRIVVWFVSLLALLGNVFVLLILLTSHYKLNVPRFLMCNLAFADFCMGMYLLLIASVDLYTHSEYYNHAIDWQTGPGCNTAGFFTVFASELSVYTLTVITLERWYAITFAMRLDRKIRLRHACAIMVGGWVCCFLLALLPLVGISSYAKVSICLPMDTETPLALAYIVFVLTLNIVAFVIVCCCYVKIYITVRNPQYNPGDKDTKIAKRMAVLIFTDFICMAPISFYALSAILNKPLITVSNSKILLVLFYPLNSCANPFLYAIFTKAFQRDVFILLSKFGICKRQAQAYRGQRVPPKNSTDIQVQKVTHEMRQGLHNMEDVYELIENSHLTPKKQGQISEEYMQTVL
Progesterone receptor (Homo sapiens), sequence (P06401 whole entry, looked up): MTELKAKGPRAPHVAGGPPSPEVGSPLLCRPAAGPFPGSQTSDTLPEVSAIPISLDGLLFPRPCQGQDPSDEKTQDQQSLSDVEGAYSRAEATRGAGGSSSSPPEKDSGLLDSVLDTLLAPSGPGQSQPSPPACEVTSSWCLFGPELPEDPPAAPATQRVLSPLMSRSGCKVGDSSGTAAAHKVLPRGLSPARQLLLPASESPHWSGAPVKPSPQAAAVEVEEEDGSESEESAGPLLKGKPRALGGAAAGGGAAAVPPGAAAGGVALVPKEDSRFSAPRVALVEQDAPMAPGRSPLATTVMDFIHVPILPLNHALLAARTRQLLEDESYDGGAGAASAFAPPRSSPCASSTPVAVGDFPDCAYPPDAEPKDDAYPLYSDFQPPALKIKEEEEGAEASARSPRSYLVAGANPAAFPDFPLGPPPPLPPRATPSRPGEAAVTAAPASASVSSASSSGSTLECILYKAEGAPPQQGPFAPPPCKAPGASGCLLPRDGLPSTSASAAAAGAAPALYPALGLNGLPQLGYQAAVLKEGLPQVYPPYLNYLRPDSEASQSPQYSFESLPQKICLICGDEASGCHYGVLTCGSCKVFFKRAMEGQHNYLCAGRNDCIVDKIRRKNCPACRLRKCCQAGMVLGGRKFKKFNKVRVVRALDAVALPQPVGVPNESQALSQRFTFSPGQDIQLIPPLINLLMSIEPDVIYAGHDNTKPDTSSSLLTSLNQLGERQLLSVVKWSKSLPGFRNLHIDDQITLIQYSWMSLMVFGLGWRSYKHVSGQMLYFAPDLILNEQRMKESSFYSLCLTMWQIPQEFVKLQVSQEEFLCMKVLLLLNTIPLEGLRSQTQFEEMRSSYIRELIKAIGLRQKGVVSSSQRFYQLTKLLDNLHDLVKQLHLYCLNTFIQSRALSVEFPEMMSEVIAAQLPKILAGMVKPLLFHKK
Androgen receptor (Homo sapiens), sequence (P10275 whole entry, looked up): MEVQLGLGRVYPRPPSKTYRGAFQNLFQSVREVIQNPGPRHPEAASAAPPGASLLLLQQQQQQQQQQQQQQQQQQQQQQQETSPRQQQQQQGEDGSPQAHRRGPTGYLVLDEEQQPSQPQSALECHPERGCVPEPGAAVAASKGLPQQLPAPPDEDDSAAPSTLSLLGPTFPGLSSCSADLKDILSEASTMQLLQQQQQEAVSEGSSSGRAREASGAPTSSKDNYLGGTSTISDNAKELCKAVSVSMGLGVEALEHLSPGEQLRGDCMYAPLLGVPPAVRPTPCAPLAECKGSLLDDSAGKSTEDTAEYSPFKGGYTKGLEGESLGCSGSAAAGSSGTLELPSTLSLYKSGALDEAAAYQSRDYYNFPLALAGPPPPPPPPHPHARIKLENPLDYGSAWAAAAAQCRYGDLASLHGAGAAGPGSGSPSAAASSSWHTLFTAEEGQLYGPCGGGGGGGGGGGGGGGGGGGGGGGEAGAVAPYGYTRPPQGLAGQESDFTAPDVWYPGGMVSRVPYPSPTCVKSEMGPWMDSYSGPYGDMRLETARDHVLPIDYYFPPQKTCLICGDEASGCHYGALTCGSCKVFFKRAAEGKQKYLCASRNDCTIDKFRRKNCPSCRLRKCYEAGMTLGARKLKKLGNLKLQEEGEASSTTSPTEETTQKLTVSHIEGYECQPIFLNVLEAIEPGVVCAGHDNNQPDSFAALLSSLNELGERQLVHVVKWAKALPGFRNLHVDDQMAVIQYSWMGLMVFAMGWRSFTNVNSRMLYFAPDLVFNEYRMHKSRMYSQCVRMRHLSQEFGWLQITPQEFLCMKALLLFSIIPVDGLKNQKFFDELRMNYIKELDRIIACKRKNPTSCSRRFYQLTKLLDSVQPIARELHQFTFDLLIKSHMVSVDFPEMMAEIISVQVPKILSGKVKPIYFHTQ

| SMILES | Potency [1] | Potency [2] | Potency [3] | Potency [4] | Potency [5] | Potency [6] | Potency [7] | Potency [8] | Potency [9] | Potency [10] | Potency [11] | Potency [12] | Potency [13] | Potency [14] | Potency [15] | Potency [16] | outcome [17] | Potency [18] |
| --- | --- | --- | --- | --- | --- | --- | --- | --- | --- | --- | --- | --- | --- | --- | --- | --- | --- | --- |
| CCCCCCCCCCCCCC[P+](CCCC)(CCCC)CCCC | 19.2 µM (active) and 15.4 µM (active) | 17.1 µM (active) and 27.3 µM (active) | inactive | 19.2 µM (active) and 24.3 µM (active) | inactive | inactive | 54.2 µM (active) and 48.6 µM (active) | 12.1 µM (active) and 17.2 µM (active) | 30.5 µM (active) | 10.9 µM (active) and 27.5 µM (active) | inactive | inactive | 6.31 µM (active) and 13.7 µM (active) | – | – | – | – | – |
| NC(N)=Nc1nc(CSCC/C(N)=N/S(N)(=O)=O)cs1 | inactive | inactive | – | inactive | inactive | – | – | inactive | inactive | inactive | – | – | inactive | inactive | inactive | inactive | inactive | – |
| CC[C@@H](N)CO | inactive | inactive | – | inactive | inactive | inactive | inactive | inactive | inactive | inactive | inactive | inactive | inactive | inactive | – | inactive | inactive | inactive |
| Cc1cc(C2(c3cc(C)c(O)cc3C)OS(=O)(=O)c3ccccc32)c(C)cc1O | 54.5 µM (active) and 27.3 µM (active) | inactive | – | inactive | 43.3 µM (active) and inactive | – | inactive | 30.6 µM (active) and 21.7 µM (active) | inactive | inactive | – | – | 35.5 µM (active) and 13.7 µM (active) | inactive | – | inactive | inactive | 61.1 µM (active) |
| O=C(O)CP(=O)(O)O | inactive | inactive | – | inactive | inactive | inactive | inactive | inactive | inactive | inactive | – | – | inactive | inactive | inactive | inactive | inactive | inactive |
